This is a sample that favours compounds with a hit; in the whole collection about 2.2% have one here.
ZTA DNA inh – blocks Epstein-Barr virus ZTA, an EBNA-1 counter-screen | P03206 | ZTA-DNA binding, fluorescence polarization | 320,000 tested, 0.15% active | AID 2234 | inhibition, % at 11 µM; in the data active means inhibition above about 33%
Target sequence (P03206 whole entry, looked up): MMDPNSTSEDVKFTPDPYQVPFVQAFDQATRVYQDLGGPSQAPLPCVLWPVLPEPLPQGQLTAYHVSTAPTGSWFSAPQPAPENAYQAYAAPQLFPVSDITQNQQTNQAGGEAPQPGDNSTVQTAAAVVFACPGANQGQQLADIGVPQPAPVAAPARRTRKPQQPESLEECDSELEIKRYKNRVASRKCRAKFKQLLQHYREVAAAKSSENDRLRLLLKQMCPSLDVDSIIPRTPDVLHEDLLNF
PolyA inh – inhibitors of polyadenylation in S. cerevisiae; S. cerevisiae SKY197-pL101 polyadenylation reporter, beta-gal luminescence; efflux-impaired pdr1/pdr3 knockout yeast; score 100 = 6 SD above DMSO; activity score, % at 12 µM; 300,000 tested, 0.02% active; AID 1875;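 active means lowest replicate activity score at least 50, where 100 means six control SD above control mean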;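 further: yeast exposed to compound for 9 h at 30 °C; higher score means more reporter readthrough which indicates perturbed polyadenylation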
dFosB activator – mouse delta FosB homodimer activation. P13346. purified delta FosB, TAMRA-CDK5 oligo fluorescence polarization; percent of positive-control signal above neutral wells. activation, % at 25 µM. 340,000 tested, 0.99% active;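 active means mean activation above about 17%, with every replicate also reaching it, limit read from the data, passing the limit was not always enough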
EBNA-1 inh – blocks EBNA-1 binding to DNA | EBNA-1 DNA binding, fluorescence polarization | inhibition, % at 14.8 µM | 300,000 tested, 0.34% active | AID 1950; in the data active means inhibition above about 28%
NALP1 inh – NALP1 inhibition. S. cerevisiae NALP1/ASC/caspase-1 growth, X-gal OD620, 72 h. inhibition, % at 10 µM. 280,000 tested, 0.61% active. AID 2071; in the data active means inhibition mostly above about 24%, no sharp cut-off; inactive means mostly below about 32%
NLRP3 yeast inh – NALP3 inhibition in yeast; Yeast reconstituted NLRP3/ASC/caspase-1, beta-gal luminescence, 24 h; inhibition, % at 10 µM; 330,000 tested, 0.39% active; AID 2825;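 active means inhibition of 50% or more; inactive means inhibition below 50%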;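 further: plate controls were induced DMSO wells for no effect and uninduced yeast grown without galactose for full effect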
The depositor's hits bear a star; / = no result given.

SMILES	ZTA DNA inh	PolyA inh	dFosB activator	EBNA-1 inh	NALP1 inh	NLRP3 yeast inh
COc1ccc(N=C2SC(C(=O)Nc3ccc4c(c3)OCO4)CC(=O)N2C)cc1 (centres undefined)	-15	-22	-14	2	-2	18
CC1CCC(C(C)C)C(OCC(O)CNC(C)c2ccccc2)C1 (centres undefined)	-1	4	3	1	20	17
CCc1ccc(S(=O)(=O)NCc2cn3ccccc3n2)s1	3	4	0	17	38*	-3
CC(=O)Nc1ccc(/C=N/Nc2nc3ccccc3[nH]2)cc1	-5	-5	11	-2	21	-10
Cc1ccn2c(Nc3ccccc3)c(-c3ccccn3)nc2c1	7	-18	33*	-12	-9	33
CC1C(=O)N2CCCc3cc(NC(=O)C(=O)NCCc4ccc(F)cc4)cc1c32 (centres undefined)	-8	-7	-7	-5	/	3
COc1ccc(-c2nc3cc(NC(=O)c4ccc5c(c4)OCO5)ccc3o2)cc1	0	-3	11	-8	-20	-7
COc1ccccc1N1CCN(CCOc2c(OC)cccc2OC)CC1	0	-1	3	-12	28*	8
CCOc1ccc(NC(=O)COC(=O)C2C3CC4OC(=O)C2C4C3)cc1 (centres undefined)	6	14	1	-4	13	24
CCc1noc(C)c1C(=O)Nc1ncc(C)s1	-1	-5	-12	-5	-31	14
COc1ccccc1/C=C1\SC(=S)N(CCC(=O)Nc2cccc(O)c2)C1=O	-2	-8	2	8	9	22
COc1ccc(-c2cc3c(=O)n(CC(=O)NCCCc4ccccc4)ncn3n2)cc1	-2	14	0	-5	-81	3
O=C(CN1C(=O)/C(=C/c2ccccc2F)Sc2ccccc21)NCC1CCCO1 (centres undefined)	-1	-16	-2	-8	32	20
COc1ccc(NS(=O)(=O)c2ccc3oc(=O)c4[nH]c(=O)c(=O)n(C)c4c3c2)cc1	-6	-11	-2	4	19	14
O=C(O)CN1CCc2ccccc2C1	13	-11	0	-14	32*	-16
CCCCN(CCCC)Cc1cc2ccccc2c2c1COC2	0	15	-6	1	44*	-5
CN(CC(=O)Nc1ccc(Cl)c(C(F)(F)F)c1)C(=O)CCN1C(=O)C2CC=CCC2C1=O (centres undefined)	-6	-7	-1	3	/	-4
O=C(c1cc2ccccn2n1)N1CCN(Cc2ccccc2)CC1	12	11	-2	9	34*	27
Cc1ccc(C)c(NC(=O)CC2Sc3ccccc3NC2=O)c1 (centres undefined)	/	/	1	/	/	/
CC1CCN(CCOc2ccc(OCc3ccccc3)cc2)CC1	-18	-5	-5	8	49*	35
C#CCOCCOCCOCCNc1nc(N2CCN(C(=O)[C@H](Cc3cc4ccccc4[nH]3)n3cc([C@@H](N)C(C)CC)nn3)CC2)nc(N2CCN(C(=O)[C@H](Cc3cc4ccccc4[nH]3)n3cc([C@@H](N)Cc4ccc(O)cc4)nn3)CC2)n1 (some centres undefined)	55*	-10	/	46*	2	28
COc1ccc(NC(=O)c2nnn(CC(=O)Nc3ccc4c(c3)OCO4)c2N)cc1OC	-2	-1	-4	-17	4	-1
CN1CCN(c2ccc(CNS(=O)(=O)c3ccc(F)cc3Cl)cc2)CC1	-2	-7	-8	-1	20	6
Cc1cccc(Nc2cc(C)c3c(O)cccc3n2)c1C	5	12	43*	0	60*	39
COC(=O)c1ccccc1SC1CC(=O)N(c2ccccc2)C1=O (centres undefined)	-1	4	-1	-1	78*	11
SMILES	ZTA DNA inh	PolyA inh	dFosB activator	EBNA-1 inh	NALP1 inh	NLRP3 yeast inh
Cc1ccc(CNC(=O)CCS(=O)(=O)c2ccc(Br)s2)cc1	8	-16	10	-1	43*	8
O=C(NCCc1ccc([N+](=O)[O-])cc1)c1ccccc1	-9	6	-5	-3	34*	2
O=C(c1ccco1)N1CCN(CCOCCOc2cccc3ccccc23)CC1	-2	-13	1	-16	-18	33
CC(=O)c1ccc(Nc2nc(NCCO)nc(OC(C(F)(F)F)C(F)(F)F)n2)cc1	3	9	-4	-3	-1	7
CN1CCN(C(=O)c2ccccc2NC(=O)c2cccc(Cl)c2)CC1	3	9	-1	-5	20	13
Cc1cc(-c2ccc(N=Nc3c(S(=O)(=O)O)cc4cc(S(=O)(=O)O)cc(N)c4c3O)c(C)c2)ccc1N=Nc1c(S(=O)(=O)O)cc2cc(S(=O)(=O)O)cc(N)c2c1O	181*	/	/	69*	/	34
CCCn1c(-c2nonc2N)nc2ccccc21	6	-48	0	14	-3	21
COc1ccc(-c2sc3ccccc3c2-c2ccc(OCCN(C)C)cc2)cc1	/	/	25*	/	/	30
COc1ccc(OC)c(NS(=O)(=O)Cc2ccccc2)c1	-11	13	/	-9	42*	9
CCC(C(=O)Nc1cnccn1)c1ccccc1 (centres undefined)	-6	8	-2	-20	22*	22
CN(CC(=O)Nc1ccccc1Br)C(=O)c1ccccc1-c1nc2ccccc2s1	-7	-11	-2	11	22	15
CCN(CC(=O)Nc1ccc(NC(C)=O)cc1)C(=O)/C=C/c1cn(-c2ccccc2)nc1-c1ccc(C)cc1	4	-3	7	4	13	21
O=C(Nc1ccncc1)Nc1ccc(Cl)cc1Cl	/	5	-17	/	30*	23
CCCc1c(C(=O)OCC)[nH]c2c1C(=O)CCC2	7	19	-5	17	43*	-1
CCOC(=O)c1ccccc1-n1c(C)cc(C2N=C(N)Nc3nc4ccccc4n32)c1C (centres undefined)	1	15	45*	2	-3	4
CN(C(=O)Nc1ccc(C(C)(C)C)cc1)C1CCCCC1	-3	11	2	-3	-3	7
c1cc2c(c(NCc3ccncc3)c1)CCCC2	0	25	-5	6	38*	3
COc1ccc(NS(=O)(=O)c2cc(NC(=O)/C=C/c3cccs3)ccc2N2CCOCC2)cc1	-18	-7	5	73*	/	5
Cc1cccc(NC(=O)[C@H](Cc2c[nH]c3ccccc23)NC(=O)[C@@H]2Cc3ccccc3CN2)c1	1	-3	22*	4	15	1
O=C(NCC1CCCO1)c1ccc(N2CCCCC2)c([N+](=O)[O-])c1 (centres undefined)	-1	12	0	-4	8	13
Cc1cc(C(=O)Nc2cccc(C)c2C)c2ccccc2n1	4	2	-5	13	17	14
CCc1ccc(NC(=O)c2cc(Br)ccc2Br)cc1	7	-15	/	4	42*	-2
COc1cccc(NC(=O)CSc2nc3ccccc3nc2N2CCOCC2)c1	-2	-12	-9	-5	12	22

Screening data from PubChem BioAssay.
